Experimental data: PubChem BioAssay AID1159580 (chemical genetic matrix, 2015)
Where “and” joins values, the source holds several entries; their conditions need not be identical. Equal values may be shown once. Screen size: about 5,500 compounds; about 2,000 (36%) were called active. Not shown: some 18% with an inconclusive outcome. Cut-off read from the data, not from the text of the source: active = normalized growth mostly below about 0.91 (no sharp cut-off); inconclusive = no clear call, values can overlap the other calls; inactive = mostly above about 0.92. The list shows a part of the results.

Assay: chemical genetic growth profiling, strain panel (AID 1159580);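 note: tested at 20 µM; growth read once vehicle control cultures reached saturation at 30 °C; 1 = growth at the plate median or of vehicle wells; lower values mean less growth of the strain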
Settings: S. cerevisiae deletion strains, growth OD

Measured: normalized growth

COP(=S)(OC)SCn1nnc2ccccc2c1=O
inactive: locus YAL013W, strain DEP1, active compounds read low 0.987 | locus YAL021C, strain ccr4, active compounds read low 1 | locus YAL026C, strain drs2, active compounds read low 1 | locus YAL030W, strain snc1, active compounds read low 1.03 | locus YBL061C, strain skt5, active compounds read low 1.01 | locus YBR009C, strain hhf1, active compounds read low 1 | locus YBR021W, strain FUR4, active compounds read low 0.887 | locus YBR023C, strain chs3, active compounds read low 0.997 | locus YBR171W, strain sec66, active compounds read low 1.01 | locus YBR229C, strain ROT2, active compounds read low 0.955 | locus YBR231C, strain swc5, active compounds read low 1 | locus YBR279W, strain paf1, active compounds read low 0.992 | locus YCL011C, strain gbp2, active compounds read low 1 | locus YCL016C, strain dcc1, active compounds read low 0.994 | locus YCL029C, strain bik1, active compounds read low 0.974 | locus YCL061C, strain MRC1, active compounds read low 0.996 | locus YCL069W, strain vba3, active compounds read low 1.02 | locus YCR088W, strain abp1, active compounds read low 1.02 | locus YDL005C, strain med2, active compounds read low 1 | locus YDL035C, strain GPR1, active compounds read low 0.921 | locus YDL040C, strain nat1, active compounds read low 1.01 | locus YDL074C, strain BRE1, active compounds read low 0.9 | locus YDL101C, strain DUN1, active compounds read low 0.966 | locus YDL134C, strain PPH21, active compounds read low 0.985 | locus YDL185W, strain tfp1, active compounds read low 0.948 | locus YDL192W, strain arf1, active compounds read low 0.976 | locus YDR001C, strain nth1, active compounds read low 1.02 | locus YDR069C, strain doa4, active compounds read low 0.96 | locus YDR101C, strain arx1, active compounds read low 0.986 | locus YDR137W, strain rgp1, active compounds read low 0.985 | locus YDR150W, strain NUM1, active compounds read low 0.971 | locus YDR159W, strain sac3, active compounds read low 0.927 | locus YDR162C, strain NBP2, active compounds read low 0.963 | locus YDR195W, strain ref2 1.06 | locus YDR297W, strain sur2, active compounds read low 0.998 | locus YDR318W, strain mcm21, active compounds read low 0.972 | locus YDR334W, strain swr1, active compounds read low 1.01 | locus YDR335W, strain msn5, active compounds read low 1 | locus YDR388W, active compounds read low 0.979 | locus YDR392W, strain spt3, active compounds read low 1.03 | locus YDR502C, strain sam2, active compounds read low 0.98 | locus YEL003W, strain gim4, active compounds read low 0.984 | locus YEL037C, strain rad23, active compounds read low 1.01 | locus YEL061C, strain CIN8 (second series), active compounds read low 1.01 | locus YEL061C, strain CIN8, active compounds read low 0.985 | locus YER015W, strain faa2, active compounds read low 1 | locus YER016W, strain bim1, active compounds read low 1.02 | locus YER110C, active compounds read low 0.97 | locus YER111C, strain swi4, active compounds read low 0.996 | locus YER155C, strain BEM2 (second series), active compounds read low 0.999 | locus YER155C, strain BEM2, active compounds read low 0.993 | locus YER167W, strain BCK2, active compounds read low 0.989 | locus YFR010W, strain ubp6, active compounds read low 0.98 | locus YGL078C, strain dbp3, active compounds read low 0.997 | locus YGL086W, strain mad1, active compounds read low 0.992 | locus YGL167C, strain pmr1, active compounds read low 0.992 | locus YGL173C, strain kem1, active compounds read low 1 | locus YGL227W, strain vid30, active compounds read low 0.997 | locus YGL240W, strain doc1, active compounds read low 0.904 | locus YGL248W, strain PDE1, active compounds read low 0.953 | locus YGL253W, strain hxk2, active compounds read low 0.993 | locus YGR078C, strain PAC10, active compounds read low 0.953 | locus YGR135W, strain pre9, active compounds read low 0.969 | locus YGR229C, strain SMI1, active compounds read low 0.956 | locus YGR252W, strain gcn5, active compounds read low 0.824 | locus YHR013C, strain ard1, active compounds read low 0.913 | locus YHR027C, strain rpn1, active compounds read low 1.02 | locus YHR030C, strain SLT2, active compounds read low 0.973 and 0.958 | locus YHR079C, strain IRE1 (second series), active compounds read low 0.983 | locus YHR079C, strain IRE1, active compounds read low 0.979 | locus YHR094C, strain hxt1, active compounds read low 0.99 | locus YHR129C, strain ARP1, active compounds read low 0.967 | locus YHR142W, strain chs7, active compounds read low 0.987 | locus YHR200W, strain rpn10, active compounds read low 0.99 | locus YIL066C, strain RNR3, active compounds read low 0.935 | locus YIL073C, strain SPO22, active compounds read low 0.963 | locus YIL125W, strain kgd1, active compounds read low 0.979 | locus YIR030C, strain dcg1, active compounds read low 0.992 | locus YJL092W, strain hpr5, active compounds read low 1.01 | locus YJL095W, strain BCK1 (second series), active compounds read low 1 | locus YJL095W, strain BCK1, active compounds read low 0.974 and 0.949 | locus YJL115W, strain asf1, active compounds read low 0.991 | locus YJL129C, strain trk1, active compounds read low 1.02 | locus YJL134W, strain LCB3, active compounds read low 0.979 | locus YJL154C, strain vps35, active compounds read low 1.02 | locus YJL164C, strain tpk1, active compounds read low 0.984 | locus YJL166W, strain qcr8, active compounds read low 1.01 | locus YJL168C, strain set2, active compounds read low 0.982 | locus YJL187C, strain SWE1 (second series), active compounds read low 0.977 | locus YJL187C, strain SWE1, active compounds read low 1.01 | locus YJR043C, strain POL32, active compounds read low 0.953 | locus YJR066W, strain TOR1, active compounds read low 0.905
